Only some compounds are listed: those with a hit (about 32% of all), similar ones and a draw of the others.
CYP2C9 activ – increases human cytochrome P450 2C9 activity; AID 1024; activation factor at 5 µM; recombinant CYP2C9, luciferin-H conversion, luminescence; hits give high values; factor 1 = untreated enzyme, 0 = blocked; P11712; 96,000 compounds, 1.4% hits;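 active = activation factor of 2 or more for CYP2C9 at a 5 µM dose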
Target sequence (P11712 whole entry, looked up): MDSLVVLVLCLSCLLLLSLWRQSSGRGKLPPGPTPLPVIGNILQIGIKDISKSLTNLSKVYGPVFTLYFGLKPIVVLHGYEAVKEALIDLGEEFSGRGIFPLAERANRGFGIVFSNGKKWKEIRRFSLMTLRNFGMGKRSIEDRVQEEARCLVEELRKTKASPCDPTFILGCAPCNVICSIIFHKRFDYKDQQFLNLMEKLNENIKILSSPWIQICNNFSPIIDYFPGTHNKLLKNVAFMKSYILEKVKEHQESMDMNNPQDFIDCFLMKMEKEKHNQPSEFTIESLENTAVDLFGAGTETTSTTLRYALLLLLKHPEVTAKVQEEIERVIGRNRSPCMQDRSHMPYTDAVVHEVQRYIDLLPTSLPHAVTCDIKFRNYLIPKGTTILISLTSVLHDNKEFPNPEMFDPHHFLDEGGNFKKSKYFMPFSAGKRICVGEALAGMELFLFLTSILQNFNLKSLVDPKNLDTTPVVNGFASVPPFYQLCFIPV
CYP2C19 activ – cytochrome P450 2C19 (human) activation. 96,000 tested, under 10 active. activation factor at 5 µM. AID 1025. P33261. recombinant CYP2C19, luciferin-H EGE luminescence; hits give high values; 0 = fully inhibited enzyme, 1 = untreated enzyme;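 active = activation factor of at least 2 at 5 µM in the primary screen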
PostGolgi ctrl – yeast control strain growth, post-Golgi counter-screen; efflux-deficient yeast background strain, growth absorbance A615, 16 h; inhibition, % at 10 µM; 98,000 compounds, 5% hits; AID 738
CYP2C19 inh – inhibitors of human CYP2C19; CYP2C19 Supersomes, luciferin-H EGE luminescence, 30 min; inhibition, % at 5 µM; 96,000 compounds, 21% hits;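 active = CYP2C19 inhibition above a set limit at 5 µM in the primary screen, cut at about 50% in these data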
CYP2C9 inh – inhibitors of human CYP2C9. P11712. CYP2C9 Supersomes, luciferin-H conversion, luminescence. inhibition, % at 5 µM. 96,000 compounds, 20% hits;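 active = blocking of liver enzyme CYP2C9 beyond about 50% at 5 µM, limit read from the data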
PostGolgi yeast – growth inhibition of a yeast mutant, post-Golgi transport screen; post-Golgi transport phenotypic cell assay; inhibition, % at 10 µM; 98,000 compounds, 0.9% hits; AID 739;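 note: yeast cells grown in 1536-well plates; yeast grown about 18 h at 30C before absorbance read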
Of the large screens only hits and unclear results are named; the others gave an inactive call. Cut-off read from the data, not from the text of the source, unless noted: active = inhibition above about 30%; inactive = the rest.

COc1cc(NS(=O)(=O)c2cc(C)ccc2OC)c(OC)cc1Cl	CYP2C19 inh 67.2
Nc1ccccc1S(=O)(=O)c1ccccc1N	none
CC(C)CN(C(=O)c1ccc(=O)n(C)n1)c1nc2ccccc2s1	CYP2C19 inh 90, CYP2C9 inh 84
COC(=O)C1=C(C)NC(=O)/C1=C\c1cc(C)n(-c2cc(C)cc(C)c2)c1C	CYP2C19 inh 82, CYP2C9 inh 92
COc1ccc(S(=O)(=O)N2CCN(Cc3cccc(Cl)c3)CC2)cc1	CYP2C19 inh 94, CYP2C9 inh 61
Brc1ccccc1-c1nnc(COc2cccc3cccnc23)o1	CYP2C9 activ 2.9, PostGolgi ctrl 33, CYP2C19 inh 91
CCNC(=O)C1CC(=O)N(Cc2ccc3c(c2)OCO3)C(=Nc2ccc(OCC)cc2)S1 (stereo unspecified)	none
COCCOC(=O)C1=C(C)N=C2SCCC(=O)N2C1/C=C/c1ccccc1 (stereo unspecified)	CYP2C19 inh 81, CYP2C9 inh 93
COc1ccc(NC(=O)C2CCCN(S(=O)(=O)c3ccc4c(c3)oc(=O)n4C)C2)c(OC)c1 (stereo unspecified)	CYP2C19 inh 51
Nc1nonc1C(=O)NCCNS(=O)(=O)c1ccc(Br)cc1	CYP2C19 inh 60
O=C(CSc1ncccc1C(=O)O)NCCC1=CCCCC1	none
COc1cc(SC)ccc1C(=O)NC1CCCCC1	none
CC(=O)c1cc2c(cc1NS(=O)(=O)c1ccc(C)cc1)OCO2	CYP2C19 inh 63
CC1CC(C)CN(C(=O)CSc2nc(Cc3cccs3)nc3ccccc23)C1 (stereo unspecified)	CYP2C9 inh 72
CCCc1cc(=O)n2c([nH]c3ccccc32)c1C#N	CYP2C9 inh 56
Cc1ccc(-c2csc3nc(C)n(-n4cccc4)c(=O)c23)o1	none
C=CCn1c(N)c(C(=O)Nc2ccc(C)c(C)c2)c2nc3ccccc3nc21	none
CC(C)Cn1c(N2CCN(C(=O)c3cccs3)CC2)nc2ccccc21	none
CSCCc1nc(SCC(=O)Nc2nnc(C)s2)[nH]c1C	none
Nn1c(SCC(=O)NCCC2=CCCCC2)nnc1C(F)(F)F	none
Nc1ccccc1C(=O)Nc1cccc(C(=O)O)c1	CYP2C19 inh 59.1
C=CCn1c(SCC(=O)N2CCN(C(=O)c3ccco3)CC2)nc2sc(CC)cc2c1=O	CYP2C19 inh 90.3, CYP2C9 inh 99.1
CCOC(=O)CC(=O)Nc1nnc(C(C)C)s1	none
O=C(CCCCCC(=O)N(CCO)CCO)N(CCO)CCO	none
C/C(O)=C(\C#N)c1nc2ccccc2[nH]1	none
COc1ccc(S(=O)(=O)N/N=C\c2ccc3c(c2)OCO3)cc1	CYP2C19 inh 70.9, CYP2C9 inh 79.0
CCc1c(C#N)c(SCCC(=O)Nc2ccc(C)cc2)nc2c1C(=O)CC(C)(C)C2	CYP2C19 inh 96, CYP2C9 inh 95
O=C(O)C1C2C=CC(C2)C1C(=O)NC1CCN(Cc2ccccc2)CC1 (stereo unspecified)	none
COc1ccccc1NC(=S)NC(=O)CC(C)C	none
O=C1c2ccccc2C(=O)N1CCc1nc(-c2ccc(Cl)cc2)no1	none
Cc1nc(NCc2ccc3c(c2)OCO3)c2oc3ccccc3c2n1	none (no result: CYP2C9 activ, CYP2C19 activ, CYP2C19 inh, CYP2C9 inh)
Cc1nc2ccc(NS(=O)(=O)c3ccc(C)c(C)c3)cc2s1	CYP2C9 inh 77
COc1ccc(CCNC(=O)CN2CCC(C(N)=O)CC2)cc1	none
O=C(Nc1ccc(N2CCN(C(=O)c3cccs3)CC2)c(Cl)c1)c1ccco1	CYP2C9 inh 54
O=S(=O)(Nc1nccs1)c1ccc(Cl)cc1	CYP2C9 inh 50.2
CCOC(=O)N1CCC(NC(=O)Cn2ncc3c4ccccc4n(C)c3c2=O)CC1	none (no result: CYP2C9 activ, CYP2C19 activ, CYP2C19 inh, CYP2C9 inh)
CSc1nc(Oc2ccc(Cl)cc2)c2sccc2n1	none
CC(=O)Oc1cccc(N2C(=O)C3CC=CCC3C2=O)c1 (stereo unspecified)	none
O=C(CN(Cc1ccco1)C(=O)CNS(=O)(=O)c1ccccc1)NC1CCCCC1	none
COc1ccc(S(=O)(=O)NC2CCCCC2)c(C)c1C	CYP2C19 inh 96
CCC1(CC)NC(=S)N(Nc2ccccc2)C1=O	none
CC1CCC2(CC1)N=C(N)Nc1nc3ccccc3n12 (stereo unspecified)	none
Cc1ccccc1C(C(=O)NCc1ccccc1)N(Cc1ccco1)C(=O)c1ccccn1 (stereo unspecified)	CYP2C19 inh 53.5
O=S1(=O)C=C(Sc2nc3cc(Cl)ccc3o2)c2ccccc21	PostGolgi ctrl 38.6, CYP2C19 inh 65.6

Assay outcomes from PubChem.
